# According to PubChem BioAssay (NCI):
# The panel holds about 83,000 compounds, 20% with a hit somewhere; the sample as a whole holds those more often.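 Single-concentration screen, 48 h exposure, 96-well plates. Endpoint: percent growth. Below 10 = active.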 Activity calls are given as the source filed them.
# Tested on: HS 578T breast
# Experiment: NCI-60 one-dose screen, 48 h (100 = growth as untreated, 0 = no growth, -100 = all killed)
# Details: 10 µM unless noted
row,Compound,growth
1,CCCCCN1C=C/C(=C\C(=O)N(C)c2ccc(Oc3ccccc3)cc2)c2ccccc21,99.5% (inactive)
2,CNC(=O)c1cncc(Cn2nc(C)c(NC(=O)c3ccc(COc4ccc(C(F)(F)F)cc4C)cc3)c2C)c1,92.7% (inactive)
3,Nc1c(C(=O)Nc2ccnc3ccccc23)sc2nc3c(cc12)CN(Cc1ccccc1)CC3,89.9% (inactive)
4,CC1=C(C(=O)/C=C/c2ccc(N(C)C)cc2)C(c2ccccc2)NC(=S)N1 (stereo not drawn),98.2% (inactive)
5,Nc1nc(Nc2ccccc2SSc2ccccc2Nc2nc(N)nc(-c3cccs3)n2)nc(-c2ccsc2)n1,93.3% (inactive)
6,COc1cc2c(cc1OC)C(=O)/C(=C/c1cc(C)c(O)c(C)c1)S2,36.8% (inactive)
7,COc1cc2c(=O)n(CCCN(C)C)c3c4cc5c(cc4ccc3c2cc1OC)OCO5,67.1% (inactive)
8,CCN(CC)CC[n+]1cc2cc(OC)c(OC)cc2c2ccc3cc4c(cc3c21)OCO4,-4.12% (active)
9,O=C(Nc1ccc(NC(=O)c2cc(=O)[nH]c3ccccc23)cc1)Nc1cccc(Cl)c1,93.5% (inactive)
10,COc1ccc(/C=C2\Oc3cc(OCCCN4CCCCC4)ccc3C2=O)cc1OC,92% (inactive)
11,Cc1nc(N)nc(N[C@@H](C)c2nc3cccc(NCc4ccc(C(=O)NO)cc4)c3c(=O)n2-c2ccccc2)n1,72.1% (inactive)
12,Cc1ccc(/C=N/NC(=O)CSc2nc3ccccc3c(=O)n2Cc2ccc(S(N)(=O)=O)cc2)cc1,88.5% (inactive)
13,COc1cc(/C(C)=C(\c2ccc(Cl)cc2)c2ccc(OCCN3CCCC3)cc2)ccc1F,70.5% (inactive)
